Measured values published in PMC4336329 (PLoS ONE, 2015).
About 14,000 (4.5%) of roughly 310,000 compounds showed an effect of 50% or more. Effects have a minus sign here. The list comes from a sample in which strong results are over-represented; it also holds similar structures and randomly drawn compounds.

Molecular target: human ether-à-go-go-related gene (hERG) potassium channel (human, UniProt Q12809)
Experiment: primary screen, population patch clamp on CHO cells stably expressing hERG; higher = less effect of the substance
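Further: peak tail current of the secondary pulse compared with the same well before compound.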

Chain of human ether-à-go-go-related gene (hERG) potassium channel (Q12809 whole entry, looked up): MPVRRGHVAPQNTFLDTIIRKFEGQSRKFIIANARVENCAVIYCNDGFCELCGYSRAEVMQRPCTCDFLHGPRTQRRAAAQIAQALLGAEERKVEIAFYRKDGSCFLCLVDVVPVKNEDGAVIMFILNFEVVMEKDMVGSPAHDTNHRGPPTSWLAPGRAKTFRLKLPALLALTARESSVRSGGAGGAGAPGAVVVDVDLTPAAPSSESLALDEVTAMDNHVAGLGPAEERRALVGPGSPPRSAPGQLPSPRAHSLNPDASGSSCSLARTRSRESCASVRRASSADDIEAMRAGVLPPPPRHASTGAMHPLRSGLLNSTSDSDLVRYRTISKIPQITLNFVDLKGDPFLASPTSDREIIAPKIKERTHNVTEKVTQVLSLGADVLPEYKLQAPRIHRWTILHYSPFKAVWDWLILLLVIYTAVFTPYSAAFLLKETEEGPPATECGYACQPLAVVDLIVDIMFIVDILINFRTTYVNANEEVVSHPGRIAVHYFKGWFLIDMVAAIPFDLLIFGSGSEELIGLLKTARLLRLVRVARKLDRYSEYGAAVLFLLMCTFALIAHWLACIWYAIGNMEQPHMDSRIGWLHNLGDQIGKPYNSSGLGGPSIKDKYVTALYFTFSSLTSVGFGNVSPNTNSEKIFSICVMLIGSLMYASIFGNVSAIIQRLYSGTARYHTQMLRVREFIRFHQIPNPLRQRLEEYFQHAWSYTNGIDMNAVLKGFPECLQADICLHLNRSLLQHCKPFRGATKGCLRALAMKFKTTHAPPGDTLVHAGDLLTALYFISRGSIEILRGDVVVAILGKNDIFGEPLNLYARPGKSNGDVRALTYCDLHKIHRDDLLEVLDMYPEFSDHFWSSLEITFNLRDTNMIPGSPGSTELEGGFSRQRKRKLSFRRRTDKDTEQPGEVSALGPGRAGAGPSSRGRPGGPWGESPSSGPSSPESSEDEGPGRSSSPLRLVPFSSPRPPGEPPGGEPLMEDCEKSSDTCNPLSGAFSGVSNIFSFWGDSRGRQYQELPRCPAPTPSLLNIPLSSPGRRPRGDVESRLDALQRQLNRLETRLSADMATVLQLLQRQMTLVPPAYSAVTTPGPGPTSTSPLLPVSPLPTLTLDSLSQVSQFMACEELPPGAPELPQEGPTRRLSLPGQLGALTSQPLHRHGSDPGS

| SMILES | hERG current change (%, negative = inhibition) at 10uM [%] |
| --- | --- |
| COc1ccccc1NC(=O)COc1ccc(Br)cc1CNCCCN1CCOCC1.Cl | -58.6 |
| O=C(COC(=O)/C=C/c1ccc(OC(F)F)cc1)NCCN1C(=O)CSC1=O | -60.8 |
| Nc1c(C(=O)O)cnc2nc(N3CCOCC3)nn12 | 21.7 |
| O=C(N/N=C/c1cccs1)c1cccc(NC(=O)c2ccc(Cl)cc2)c1 | 7.57 |
| O=C(COC(=O)c1ccc[nH]c1=O)NC1CCCCCC1 | 46.2 |
| O=C(Nc1nc(-c2ccccn2)cs1)c1cccc(-n2cnnn2)c1 | -5.61 |
| Cc1ccc(S(=O)(=O)N(C)c2ccc(OC(=O)CN3C(=O)NC4(CCCC4)C3=O)cc2)cc1 | -14.4 |
| CCCn1c(=NC(C)=O)c(C(=O)OCC)cc2c(=O)n3ccccc3nc21 | -9.98 |
| O=C(c1cccc(C(F)(F)F)c1)N1CCC(O)(CS(=O)(=O)Cc2ccccc2Cl)CC1 | -8.87 |
| O=C(O)Cn1c(=O)cnc2ccccc21 | 9.56 |
| COc1cc(C(=O)NC2CC(C)(C)Cc3c2cnn3-c2ccccc2)cc(OC)c1OC (stereo not shown) | 8.92 |
| COc1ccc(C)cc1NC(=O)COC(=O)c1ccc2ccccc2n1 | 3.24 |
| O=c1[nH]c(Sc2ccc([N+](=O)[O-])cc2[N+](=O)[O-])nc2ccccc12 | 9.99 |
| O=S1(=O)N=C(N/N=C/c2ccco2)c2ccccc21 | 13.1 |
| CC(C)(C)c1ccc(/C=N/OCC(=O)NCc2ccc(F)cc2)cc1 | -2.59 |
| CC(C)n1c2ccccc2c2cc([N+](=O)[O-])ccc21 | 16.1 |
| Cc1ccc2c(c1)c1c(n2CC(O)CN2CCOCC2)CCCC1.Cl (stereo not shown) | 9.32 |
| CN(Cc1ccccc1)S(=O)(=O)c1ccc(Cl)c(C(=O)NCCc2ccccn2)c1 | -61.8 |
| O=C(NCCc1ccco1)C(=O)NCC1CCCN1S(=O)(=O)c1ccccc1 (stereo not shown) | -33.5 |
| CC(C)CCN1CCN(Cc2cccn2-c2ccccn2)CC1CCO (stereo not shown) | -75.5 |
| Cc1cc(C)nc(SCc2cn3c(C)cccc3n2)n1 | 6.36 |

| SMILES | hERG current change (%, negative = inhibition) at 10uM [%] |
| --- | --- |
| CCCN(CC1CC1)C(=S)NC(=O)c1ccccc1Br | -4.58 |
| O=[N+]([O-])c1ccc(N2CCOCC2)cn1 | 15.4 |
| CCN(CC)C(=O)CSc1nnc(-c2ccccc2)n1-c1ccccc1 | 17.8 |
| NC(=O)C1CCN(c2oc(/C=C/c3ccc(F)cc3)nc2S(=O)(=O)c2ccccc2)CC1 | 5.52 |
| O=C1COc2ccc(C(=O)COC(=O)CNC(=O)C3CCCCC3)cc2N1 | -7.17 |
| Cc1cccn2c(CN3CCCC(c4ccccc4)C3)c(C(=O)N3CCOCC3)nc12 (stereo not shown) | -68.7 |
| Cc1ccc(-c2noc(C3CCCN(C(=O)c4ccc(Cl)cc4)C3)n2)o1 (stereo not shown) | -55.2 |
| O=C(CSc1nc2ccccc2s1)NCC1CCCO1 (stereo not shown) | 7.82 |
| O=C(C1CCN(C2CCN(Cc3ccc4c(c3)CCO4)CC2)CC1)N1CCCC1 | -43 |
| COc1ccc(C(=O)COC(=O)CN2C(=O)C3C4CCC(C4)C3C2=O)cc1 (stereo not shown) | -17.9 |
| CCC1=NN(C(=O)c2ccc(C)cc2)C(O)(c2ccc(Br)cc2)C1 (stereo not shown) | -10.7 |
| CC(C)(C)c1ccc(-c2nc(C#N)c(N3CCC(C(N)=O)CC3)o2)cc1 | -63.3 |
| COCCn1c(C)cc(C(=O)CSc2nnnn2C2CCCC2)c1C | -69 |
| COc1ccc(N2CCN(C(=O)Cn3cnc4sc(C)c(S(=O)(=O)N5CCOCC5)c4c3=O)CC2)cc1 | -20.7 |
| COc1ccc2cc3cc(C(=O)NCCCN4CCc5ccccc5C4)sc3nc2c1 | -32.7 |
| CSc1ccc(CNC(=O)C(C)n2nc(C)c3c(C)n(-c4ccccc4)nc3c2=O)cc1 (stereo not shown) | -38.2 |
| CCn1c(SCc2ccc([N+](=O)[O-])cc2)nnc1C(C)NC(=O)c1ccccc1Br (stereo not shown) | -27.6 |
| COc1ccc(C)cc1NC(=O)c1ccc2c(SCC(=O)O)c3c(nc2c1)CCCC3 | 10.9 |
| O=C(CN1C(=O)NC(c2ccccc2)(c2ccccc2)C1=O)NCc1ccccc1 | -31 |
| N=c1c2c(-c3ccccc3)c(-c3ccccc3)n(Cc3ccccc3)c2ncn1CCCn1ccnc1 | -71.2 |
| CCCCCCOC(=O)C[N+](C)(C)CCOC1CC2CCC1(C)C2(C)C.[Cl-] (stereo not shown) | -78.1 |

| SMILES | hERG current change (%, negative = inhibition) at 10uM [%] |
| --- | --- |
| c1ccc2c(c1)Sc1ccccc1N2CC1CN2CCC1CC2 (stereo not shown) | -53.1 |
| CCCCCCCNC(=O)C1(CC2CC(c3cccc(Br)c3)=NO2)CCN(C(=O)Cc2ccc(F)cc2)CC1 (stereo not shown) | -7.08 |
| CC(C)NC(=O)Cn1c(SCC(=O)c2ccc(F)cc2)nc2ccccc21 | 6.27 |
| COc1ccccc1Oc1ccccc1[N+](=O)[O-] | 5.95 |
| Cc1cc(CNC(=O)C2CCC(=O)N(CCc3ccc(Cl)cc3)C2)no1 (stereo not shown) | -39.7 |
| CCCn1c(-c2cc(OC)c(OC)c(OC)c2)nc2nc3ccccc3nc21 | -37.5 |
| COc1ccccc1N1CCN(C(=O)CSc2nc3ccccc3nc2N2CCCCC2)CC1 | 19 |
| Cc1ccc([N+](=O)[O-])cc1NC(=O)c1ccc2c(c1)OCO2 | 11.4 |
| NC(=O)c1nsc(C(=O)N(c2ccc(F)cc2)C(C(=O)NC2CCCC2)c2ccncc2)c1N (stereo not shown) | -0.193 |
| COc1ccc(-c2nc(CS(=O)CC(=O)NC3CCCCCC3)c(C)o2)cc1 (stereo not shown) | 10.6 |
| O=C(c1cc([N+](=O)[O-])ccc1Cl)N1CCN(Cc2ccccc2)CC1 | 4.75 |
| O=C(NCCCn1ccnc1)c1cc2nc(-c3ccc(Br)cc3)cc(C(F)(F)F)n2n1 | -62.8 |
| COc1ccc(C(=O)N2CCN(c3ccc([N+](=O)[O-])c(NCCc4ccc(OC)c(OC)c4)c3)CC2)cc1 | 4.2 |
| COCCNc1c2c(nc3ccccc13)CCC2.Cl | -58.5 |
| Cc1c(C#N)c2ccccc2n1CC(=O)NCC1CCCO1 (stereo not shown) | 16.8 |
| O=C(O)c1cc(C2CC2)nn1-c1ccccc1 | 17.5 |
| O=C(NC1CCN(C(=O)Nc2cccc(Cl)c2)CC1)c1ccccc1 | 1.02 |
| COc1cc(C(=O)OCC(=O)N2CCC(Cc3ccccc3)CC2)cc(OC)c1OC | -16.9 |
| O=C(CSc1nnc(-c2ccco2)n1-c1ccccc1)NCc1ccco1 | -67.8 |
| O=C(COc1ccc(Cl)cc1)Nc1ccc(NC(=O)c2ccco2)cc1 | 13.4 |
| CCN(c1ccc(NS(=O)(=O)c2cc(Cl)ccc2Cl)cc1)C(C)C | -0.282 |

| SMILES | hERG current change (%, negative = inhibition) at 10uM [%] |
| --- | --- |
| CC(Cc1cccs1)NC(=O)Nc1ccccc1 (stereo not shown) | 0.115 |
| CC(=O)Nc1ccccc1NC(=O)C/C(C)=N/NC(=O)C(=O)N1CCCCC1 | -13.3 |
| COc1ccc(CN2CCC(CO)(Cc3ccccc3C(F)(F)F)CC2)c(F)c1 | -67.3 |
| CC(C)N1CC(C(=O)O)CC1=O (stereo not shown) | 19 |
| CCn1c(CCC(=O)N(C)CC(=O)Nc2cccc(F)c2)nc2cc(S(=O)(=O)N(C)C)ccc21 | -19.3 |
| Cc1ccccc1-n1ncc(C(C)NC(=O)c2ccccc2)c1C (stereo not shown) | -4.33 |
| O=C1CC2(CCN(C(=O)c3ccccc3Br)CC2)Oc2ccccc21 | -76.9 |
| O=C(/C=C/c1ccccc1)N(Cc1cccs1)C1CCS(=O)(=O)C1 (stereo not shown) | -30.3 |
| CC(=O)Nc1ccc(S(=O)(=O)N(C)CC(=O)OCC(=O)N(C)C2CCS(=O)(=O)C2)cc1 (stereo not shown) | 18.8 |
| CCn1c(COc2ccccc2C)nnc1SCC(=O)O | 16.3 |
| O=C(C1CCN(Cc2ccccc2O)CC1)N1CCN(Cc2ccc3c(c2)OCO3)CC1 | -23 |
| CCOc1ccc2[nH]c3c(N4CCc5ccccc5C4)ncnc3c2c1 | 5.49 |
| CCCCCc1nnc(NC(=O)c2cccc(S(=O)(=O)N3CCOCC3)c2)s1 | -41.8 |
| CC(C(=O)Nc1ccccc1Br)c1ccc([N+](=O)[O-])cc1 (stereo not shown) | -35.5 |
| O=C(CCS(=O)(=O)c1ccccc1)N1CCN(c2cccc(C(F)(F)F)c2)CC1 | -43.1 |
| C#Cc1ccc([C@H]2C=C(C(=O)N3CCN(Cc4ccc5c(c4)OCO5)CC3)O[C@@H](OCc3ccc(CO)cc3)C2)cc1 | -7.23 |
| Cc1ccc(S(=O)(=O)Nc2c(C)n(C)n(-c3ccccc3)c2=O)cc1 | 9.73 |
| Cc1cccc(OCC(=O)N/N=C/c2cc([N+](=O)[O-])ccc2N2CCOCC2)c1 | -9.73 |
| CCOc1ccc(Br)cc1CNCCN1CCOCC1 | 1.31 |
